Biological target: Hexose transporter 1 (Plasmodium falciparum) (UniProt O97467)
Assay: ST_JUDE_LEISH: Cytotoxicity at 2uM final concentration against transgenic Leishmania Mexicana promastigotes LmPfHT that are glucose transport deficient and complemented with the Plasmodium falciparum hexose transporter. Activity is measured by DNA content using SYBR green in vitro
Assay type: functional

SMILES	inhibition [%]
O=C(/C=C/c1ccc(Cl)c(Cl)c1)NCCCCN1CCCN(C(=O)Nc2cc(Cl)cc(Cl)c2)CC1	0.76
Oc1ccc(Cl)cc1CN1CCC2(CCCN(CC3CCC3)C2)C1 (stereo not given)	-0.63
CN(C)Cc1cccc2nc(-c3csc(Cc4cc(Cl)ccc4OCc4ccccc4)n3)[nH]c12	3.36
CCCCC#Cc1cnc2nc(N)[nH]c(=O)c2n1	1.03
O=C(N[C@@H](CC1CCCCC1)C(=O)NC1CCCc2ccccc21)c1ccc(O)c(-c2cccc(C(F)(F)F)c2)c1 (stereo not given in full)	1.73
CCOC(=O)C(C(=O)OCC)c1nc(C)ns1	0.58
CN(C)CCOc1ccc2c(=O)cc(CCc3cccc(F)c3F)n(CC(=O)N(C)Cc3ccc(-c4ccc(C(F)(F)F)cc4)cc3)c2c1	-0.55
COc1ccc(-c2nnc(Sc3ccc(C#N)c([N+](=O)[O-])c3)n2CC(C)C)cc1	3.46
CC1(C)N=C(NC(=O)c2cc([N+](=O)[O-])cc([N+](=O)[O-])c2)N=C(N)N1OCc1cccc2ccccc12	-0.29
Cc1ccc(C2(C)CN(CCCOc3cccc(-c4ccc(C(=O)NC(C)C)cc4)c3)CCO2)cc1 (stereo not given)	4.27
CCOc1cc(C(=O)Nc2ccccc2N2CCN(S(C)(=O)=O)CC2)cc(OCC)c1OCC	3.96
N=C(N)NC(=O)Nc1cc(Br)c(Cl)c(Br)c1	-1.3
O=C(c1ccco1)c1cn(CCOc2ccccc2)c2ccccc12	1.5
O=C(/C=C/c1ccc(Cl)c(Cl)c1)NC1CCC(CN2CCC(c3nc4ccccc4n3CCCO)CC2)CC1 (stereo not given)	1.32
Cc1ncccc1C(=O)Nc1cccc(-c2cccc(-c3nc4cc(C(F)(F)F)ccc4[nH]3)c2)c1	1.25
CCOc1cc(Cc2cnc(N)nc2N)cc(OCC)c1O	1.86
O=S(=O)(NCCN1CCCC1)c1ccc(-c2cccc(CNCc3ccc(F)cc3)c2)cc1F	5.71
CC(C)c1ccc(NC(=O)c2cccc(CN3CCCN(Cc4cccc(C#N)c4)CC3)c2)cc1	6.93
COc1ccc(CCN(C)CCc2ccc(NC(=O)c3cccc4c(=O)c5ccccc5sc34)cc2)cc1	-0.35
Cc1nc2nc(N)nc(N)c2c(C)c1Cc1cccc(C(F)(F)F)c1	-2.48

SMILES	inhibition [%]
CCN(CC)CCCN(C(=O)Nc1cc(F)cc(F)c1)c1nc(-c2ccc(F)cc2)cs1	-0.11
CN(C)CCCNCc1ccc(-c2ccc(C(F)(F)F)cc2)cc1	4.5
Cc1cc(-c2ccc3c(c2)CCN(CCC2CCC(NC(=O)/C=C/c4ccccc4F)CC2)CC3)on1 (stereo not given)	6.81
CCn1ccc2c(N3CCCC3=O)cc(C(=O)N[C@@H](Cc3ccccc3)[C@H](O)CNC3CCCCC3)cc21	7.08
CN(C)CCCNc1ncnc2c1[nH]c1ccc(Br)cc12	2.41
N#Cc1cc(C(=O)c2cc(Cl)ccc2O)cn(-c2cc(Cl)cc(Cl)c2)c1=O	3.14
Cc1nn(C)c(C)c1CN(Cc1nc(-c2cccc(Oc3ccccc3)c2)oc1C)C1CC1	4.11
CCN1CCC(N(Cc2ccc(-c3ccc(C(F)(F)F)cc3)cc2)C(=O)Cn2nc(C)c(=O)cc2SCc2ccc(F)cc2)CC1	0.04
O=C(Nc1ccc(F)cc1)c1ccc(C(=O)NC2CCN(CC3CCCCC3)CC2)cc1	16.6
Cc1nc(-c2cccc(NCc3ccccc3)c2)[nH]c1C	7.04
CS(=O)(=O)Nc1ccc2[nH]cc(C3CCN(CC(O)C4CCN(C(=O)/C=C/c5ccc(Cl)c(Cl)c5)CC4)CC3)c2c1 (stereo not given)	2.94
N#Cc1ccc(-c2ccc(C(=O)NCCCCN3CCC(c4nc5ccccc5[nH]4)CC3)cc2)cc1	2.21
Cc1cccc(CN2CCCN(Cc3ccc(C(=O)Nc4ccc(C(C)(C)C)cc4)cc3)CC2)c1	1.6
Fc1cccc(COc2ccc(Nc3ncnc4ccc(C#C[C@H]5CCCN5)cc34)cc2Cl)c1	1.5
O=C(Nc1ccc([N+](=O)[O-])cc1Cl)c1cc(Br)cc(Cc2ccccc2)c1O	3.32
COc1ccc(CNC2CCN(C)CC2)cc1-c1ccc(S(=O)(=O)NCC2CCCO2)s1 (stereo not given)	4.98
Cc1[nH]c(C)c(Cc2ccc(Oc3ccc(OC(F)(F)F)cc3)cc2)c(=O)c1Br	-0.95
O=C(Nc1ccon1)c1cc(-c2cccnc2)nc2ccc(Br)cc12	5.32
CC(C)(C)CNCC(C)(C)c1nc(-c2ccc(Cl)c(O)c2)c(-c2ccncc2)[nH]1	0
CCCCCCN1CCCN(Cc2ccc(C(=O)Nc3ccc(C(C)(C)C)cc3)cc2)CC1	1.84

Biological target: Glucose transporter (Leishmania mexicana) (UniProt O61059)
Assay: ST_JUDE_LEISH: Cytotoxicity at 2uM final concentration against transgenic Leishmania Mexicana promastigotes LmGT2 that are glucose transport deficient and complemented with the L. Mexicana glucose transporter 2. Activity is measured by DNA content using SYBR green in vitro
Assay type: functional

SMILES	inhibition [%]
O=C(/C=C/c1ccc(Cl)c(Cl)c1)NCCCCN1CCCN(C(=O)Nc2cc(Cl)cc(Cl)c2)CC1	0.06
Oc1ccc(Cl)cc1CN1CCC2(CCCN(CC3CCC3)C2)C1 (stereo not given)	1.23
CN(C)Cc1cccc2nc(-c3csc(Cc4cc(Cl)ccc4OCc4ccccc4)n3)[nH]c12	1.88
CCCCC#Cc1cnc2nc(N)[nH]c(=O)c2n1	0.91
O=C(N[C@@H](CC1CCCCC1)C(=O)NC1CCCc2ccccc21)c1ccc(O)c(-c2cccc(C(F)(F)F)c2)c1 (stereo not given in full)	2.66
CCOC(=O)C(C(=O)OCC)c1nc(C)ns1	0.53
CN(C)CCOc1ccc2c(=O)cc(CCc3cccc(F)c3F)n(CC(=O)N(C)Cc3ccc(-c4ccc(C(F)(F)F)cc4)cc3)c2c1	0.06
COc1ccc(-c2nnc(Sc3ccc(C#N)c([N+](=O)[O-])c3)n2CC(C)C)cc1	1.92
CC1(C)N=C(NC(=O)c2cc([N+](=O)[O-])cc([N+](=O)[O-])c2)N=C(N)N1OCc1cccc2ccccc12	-0.37
Cc1ccc(C2(C)CN(CCCOc3cccc(-c4ccc(C(=O)NC(C)C)cc4)c3)CCO2)cc1 (stereo not given)	0.85
CCOc1cc(C(=O)Nc2ccccc2N2CCN(S(C)(=O)=O)CC2)cc(OCC)c1OCC	3.43
N=C(N)NC(=O)Nc1cc(Br)c(Cl)c(Br)c1	-1.76
O=C(c1ccco1)c1cn(CCOc2ccccc2)c2ccccc12	-0.07
O=C(/C=C/c1ccc(Cl)c(Cl)c1)NC1CCC(CN2CCC(c3nc4ccccc4n3CCCO)CC2)CC1 (stereo not given)	1.75
Cc1ncccc1C(=O)Nc1cccc(-c2cccc(-c3nc4cc(C(F)(F)F)ccc4[nH]3)c2)c1	-2.48
CCOc1cc(Cc2cnc(N)nc2N)cc(OCC)c1O	-1.21
O=S(=O)(NCCN1CCCC1)c1ccc(-c2cccc(CNCc3ccc(F)cc3)c2)cc1F	4.01
CC(C)c1ccc(NC(=O)c2cccc(CN3CCCN(Cc4cccc(C#N)c4)CC3)c2)cc1	3.39
COc1ccc(CCN(C)CCc2ccc(NC(=O)c3cccc4c(=O)c5ccccc5sc34)cc2)cc1	0.2
Cc1nc2nc(N)nc(N)c2c(C)c1Cc1cccc(C(F)(F)F)c1	-2.32

SMILES	inhibition [%]
CCN(CC)CCCN(C(=O)Nc1cc(F)cc(F)c1)c1nc(-c2ccc(F)cc2)cs1	1.69
CN(C)CCCNCc1ccc(-c2ccc(C(F)(F)F)cc2)cc1	4.81
Cc1cc(-c2ccc3c(c2)CCN(CCC2CCC(NC(=O)/C=C/c4ccccc4F)CC2)CC3)on1 (stereo not given)	12.2
CCn1ccc2c(N3CCCC3=O)cc(C(=O)N[C@@H](Cc3ccccc3)[C@H](O)CNC3CCCCC3)cc21	0.18
CN(C)CCCNc1ncnc2c1[nH]c1ccc(Br)cc12	1.04
N#Cc1cc(C(=O)c2cc(Cl)ccc2O)cn(-c2cc(Cl)cc(Cl)c2)c1=O	2
Cc1nn(C)c(C)c1CN(Cc1nc(-c2cccc(Oc3ccccc3)c2)oc1C)C1CC1	5.34
CCN1CCC(N(Cc2ccc(-c3ccc(C(F)(F)F)cc3)cc2)C(=O)Cn2nc(C)c(=O)cc2SCc2ccc(F)cc2)CC1	0.46
O=C(Nc1ccc(F)cc1)c1ccc(C(=O)NC2CCN(CC3CCCCC3)CC2)cc1	11.7
Cc1nc(-c2cccc(NCc3ccccc3)c2)[nH]c1C	1.13
CS(=O)(=O)Nc1ccc2[nH]cc(C3CCN(CC(O)C4CCN(C(=O)/C=C/c5ccc(Cl)c(Cl)c5)CC4)CC3)c2c1 (stereo not given)	3.3
N#Cc1ccc(-c2ccc(C(=O)NCCCCN3CCC(c4nc5ccccc5[nH]4)CC3)cc2)cc1	2.69
Cc1cccc(CN2CCCN(Cc3ccc(C(=O)Nc4ccc(C(C)(C)C)cc4)cc3)CC2)c1	-0.38
Fc1cccc(COc2ccc(Nc3ncnc4ccc(C#C[C@H]5CCCN5)cc34)cc2Cl)c1	2.2
O=C(Nc1ccc([N+](=O)[O-])cc1Cl)c1cc(Br)cc(Cc2ccccc2)c1O	2.81
COc1ccc(CNC2CCN(C)CC2)cc1-c1ccc(S(=O)(=O)NCC2CCCO2)s1 (stereo not given)	5.52
Cc1[nH]c(C)c(Cc2ccc(Oc3ccc(OC(F)(F)F)cc3)cc2)c(=O)c1Br	-3.03
O=C(Nc1ccon1)c1cc(-c2cccnc2)nc2ccc(Br)cc12	0.72
CC(C)(C)CNCC(C)(C)c1nc(-c2ccc(Cl)c(O)c2)c(-c2ccncc2)[nH]1	-1.37
CCCCCCN1CCCN(Cc2ccc(C(=O)Nc3ccc(C(C)(C)C)cc3)cc2)CC1	5.5
